Growth data for twelve compounds are collected here from PubChem BioAssay (NCI).

Test systems include T-47D breast; BT-549 breast; MDA-MB-435 melanoma; SW-620 colon; MCF7 breast; HCT-116 colon; HCC-2998 colon; KM12 colon.
Common to all, as to assay: NCI-60 one-dose screen, 48 h (100 = growth as untreated, 0 = no growth, -100 = all killed)

SMILES strings stand for the structures. Where “and” joins values, the source holds several entries; their conditions need not be identical. Identical values can stand only once. The panel holds about 83,000 compounds, 20% with a hit somewhere; the sample as a whole holds those more often.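 Testing used 96-well plates and a 48-hour single-concentration exposure. Example: -40 means 40% of the starting cells died.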 Calls of active or inactive are those of the source. The calls were made as follows: active = growth percent below 10; inactive = the rest.

As for `COc1c(F)cc(-n2c(C(=O)N3CC(F)C3)cc3cccnc32)cc1F`, the growth in the test with T-47D breast (10 µM unless noted) was 89.5% (inactive); in the test with BT-549 breast (10 µM unless noted), 97.2% (inactive); in the test on MDA-MB-435 melanoma (10 µM unless noted), 116% (inactive); in the test with SW-620 colon (10 µM unless noted), 104% (inactive); in the test on MCF7 breast (10 µM unless noted), 105% (inactive); with HCT-116 colon (10 µM unless noted), 95.9% (inactive). The growth with HCC-2998 colon (10 µM unless noted) is 99.7% (inactive); with KM12 colon (10 µM unless noted), 98.8% (inactive).
For the compound `CC(=O)/C=C/c1ccc(N(CCO)Cc2ccc(C(C)(C)C)cc2)cc1`, the growth is 60.2% (inactive) with T-47D breast (10 µM); -83.2% (active) in the test on T-47D breast (100 µM); 79% (inactive) with BT-549 breast (10 µM); -88.9% (active) in the test on BT-549 breast (100 µM); 80.7% (inactive) with MDA-MB-435 melanoma (10 µM); -94.4% (active) in the test with MDA-MB-435 melanoma (100 µM). Besides, the growth in the test on SW-620 colon (10 µM) is 83.9% (inactive); in the test on SW-620 colon (100 µM), -91.8% (active); with MCF7 breast (10 µM) it was 62.9% (inactive); in the test with MCF7 breast (100 µM) it was -55.4% (active); in the test on HCT-116 colon (10 µM), 67.2% (inactive); in the test on HCT-116 colon (100 µM), -98.1% (active). In addition, the growth is 86.7% (inactive) in the test on HCC-2998 colon (10 µM), -89.2% (active) in the test with HCC-2998 colon (100 µM), 81.2% (inactive) with KM12 colon (10 µM) and -78.2% (active) in the test on KM12 colon (100 µM).
Turning to `CC(=O)/C=C/c1ccc(OCc2ccc(C(C)(C)C)cc2)cc1`, the growth is 52.8% (inactive) in the test with T-47D breast (10 µM); 5.88% (active) in the test on T-47D breast (100 µM); 103% (inactive) in the test on BT-549 breast (10 µM); 21.3% (inactive) with BT-549 breast (100 µM); 78.4% (inactive) in the test with MDA-MB-435 melanoma (10 µM); 39.5% (inactive) with MDA-MB-435 melanoma (100 µM). Further, the growth is 72.1% (inactive) in the test on SW-620 colon (10 µM); 38.6% (inactive) in the test on SW-620 colon (100 µM); 66.6% (inactive) in the test with MCF7 breast (10 µM); 41.8% (inactive) in the test on MCF7 breast (100 µM); 68.9% (inactive) in the test with HCT-116 colon (10 µM); 25.3% (inactive) in the test on HCT-116 colon (100 µM). Further, the growth is 92.1% (inactive) with HCC-2998 colon (10 µM), 86.8% (inactive) in the test with HCC-2998 colon (100 µM), 82.9% (inactive) in the test on KM12 colon (10 µM) and 32.1% (inactive) in the test on KM12 colon (100 µM).
For `C/C(=C(\c1ccc(OCCN2CCOCC2)cc1)c1ccc(OC(=O)C2CCCCC2)cc1)c1ccc(Cl)cc1`, the growth was 66.5% (inactive) in the test with T-47D breast (10 µM unless noted); 91.3% (inactive) in the test with BT-549 breast (10 µM unless noted); 94.4% (inactive) in the test with MDA-MB-435 melanoma (10 µM unless noted); 96.6% (inactive) in the test with SW-620 colon (10 µM unless noted); 79.8% (inactive) with MCF7 breast (10 µM unless noted); 78.7% (inactive) in the test on HCT-116 colon (10 µM unless noted). Moreover, the growth in the test on HCC-2998 colon (10 µM unless noted) was 94.2% (inactive); with KM12 colon (10 µM unless noted), 98.8% (inactive).
Consider `CC(=O)/C=C/c1ccc(OCc2ccc(Cl)cc2)cc1`, for which the growth with T-47D breast (10 µM) is 93.1% (inactive); in the test with T-47D breast (100 µM), 20.2% (inactive); in the test with BT-549 breast (10 µM) it was 102% (inactive); in the test on BT-549 breast (100 µM) it was 38% (inactive); with MDA-MB-435 melanoma (10 µM), 94.5% (inactive); with MDA-MB-435 melanoma (100 µM), 23.1% (inactive). The growth with SW-620 colon (10 µM) is 104% (inactive); in the test with SW-620 colon (100 µM), 70.4% (inactive); in the test on MCF7 breast (10 µM) it was 94.2% (inactive); in the test on MCF7 breast (100 µM), 46% (inactive); with HCT-116 colon (10 µM), 90.5% (inactive); in the test with HCT-116 colon (100 µM), 46.1% (inactive). Besides, the growth in the test on KM12 colon (10 µM) was 93.9% (inactive); with KM12 colon (100 µM), 35.3% (inactive).
In the case of `Nc1ccc(/C=N/Nc2ccnc3c(N)cccc23)c2cccnc12`, the growth in the test with T-47D breast (10 µM unless noted) was -39.5% (active); in the test with BT-549 breast (10 µM unless noted), -37.2% (active); with MDA-MB-435 melanoma (10 µM unless noted) it was -84.1% (active); in the test on SW-620 colon (10 µM unless noted) it was -28.3% (active); with MCF7 breast (10 µM unless noted), -47.1% (active); in the test on HCT-116 colon (10 µM unless noted), -93.1% (active). Also, the figures for the growth in the test on HCC-2998 colon (10 µM unless noted) and with KM12 colon (10 µM unless noted) were 41.5% (inactive) and 0.438% (active), respectively.
As for `O=C(/C=C/c1ccccc1)c1cccs1`, the growth in the test on T-47D breast (10 µM unless noted) was 97.3% (inactive) and 104% (inactive); in the test with BT-549 breast (10 µM unless noted), 104% (inactive) and 107% (inactive); with MDA-MB-435 melanoma (10 µM unless noted) it was 88.9% (inactive) and 85.1% (inactive); in the test on SW-620 colon (10 µM unless noted), 84.6% (inactive) and 98.3% (inactive); in the test on MCF7 breast (10 µM unless noted), 29.1% (inactive) and 21.7% (inactive); with HCT-116 colon (10 µM unless noted), 74% (inactive) and 57.3% (inactive). Besides, the growth was 97.3% (inactive) and 130% (inactive) in the test on HCC-2998 colon (10 µM unless noted); 69.6% (inactive) and 70% (inactive) with KM12 colon (10 µM unless noted).
Consider `C[C@@H]1CC[C@@H]2[C@@H]1[C@H](OC(=O)/C=C/c1ccccc1)[C@]1(c3ccccc3)C[C@@H](NC(=O)CO)[C@@]2(C)O1`, for which the growth in the test on T-47D breast (10 µM unless noted) was 93.3% (inactive); with BT-549 breast (10 µM unless noted), 114% (inactive); with MDA-MB-435 melanoma (10 µM unless noted) it was 100% (inactive); in the test on SW-620 colon (10 µM unless noted), 104% (inactive); with MCF7 breast (10 µM unless noted) it was 79.4% (inactive); with HCT-116 colon (10 µM unless noted), 100% (inactive). Moreover, the figures for the growth in the test with HCC-2998 colon (10 µM unless noted) and in the test on KM12 colon (10 µM unless noted) were 104% (inactive) and 94.8% (inactive), respectively.
Regarding `CCOC(=O)n1cc(-c2nonc2-c2cn(C)c3ccc(OC)cc23)c2cc(F)ccc21`, the growth in the test on T-47D breast (10 µM unless noted) is 73% (inactive); in the test with BT-549 breast (10 µM unless noted), 86.9% (inactive); in the test on MDA-MB-435 melanoma (10 µM unless noted), 85.7% (inactive); in the test with SW-620 colon (10 µM unless noted), 80.5% (inactive); in the test on MCF7 breast (10 µM unless noted) it was 77.6% (inactive); with HCT-116 colon (10 µM unless noted), 77.3% (inactive). Moreover, the growth is 91.9% (inactive) in the test on HCC-2998 colon (10 µM unless noted) and 77.7% (inactive) in the test on KM12 colon (10 µM unless noted).
Take `Cc1ccc2[nH]c(=S)[nH]c(=O)c2c1`: the growth in the test on T-47D breast (10 µM unless noted) was 89% (inactive); with BT-549 breast (10 µM unless noted), 101% (inactive); in the test with MDA-MB-435 melanoma (10 µM unless noted), 101% (inactive); with SW-620 colon (10 µM unless noted), 103% (inactive); in the test with MCF7 breast (10 µM unless noted), 99.8% (inactive); with HCT-116 colon (10 µM unless noted) it was 101% (inactive). Moreover, the figures for the growth in the test with HCC-2998 colon (10 µM unless noted) and with KM12 colon (10 µM unless noted) were 98.2% (inactive) and 100% (inactive), respectively.
Take `NS(=O)(=O)OCC1OC(n2cnc3cncnc32)C(O)C1O` (stereo unspecified): the growth with T-47D breast (10 µM unless noted) is 7.17% [0.1 µM] (active) and 10.8% [0.1 µM] (inactive); with BT-549 breast (10 µM unless noted), 36% [0.1 µM] (inactive) and 32.4% [0.1 µM] (inactive); in the test on MDA-MB-435 melanoma (10 µM unless noted), 1.21% [0.1 µM] (active) and 13.3% [0.1 µM] (inactive); in the test on SW-620 colon (10 µM unless noted) it was 5.5% [0.1 µM] (active) and 6.37% [0.1 µM] (active); in the test with MCF7 breast (10 µM unless noted) it was 5.2% [0.1 µM] (active) and 3.48% [0.1 µM] (active); with HCT-116 colon (10 µM unless noted), 2.55% [0.1 µM] (active) and 6.83% [0.1 µM] (active). Also, the growth with HCC-2998 colon (10 µM unless noted) is 30.7% [0.1 µM] (inactive) and 22.9% [0.1 µM] (inactive); in the test with KM12 colon (10 µM unless noted), 14% [0.1 µM] (inactive) and 10.4% [0.1 µM] (inactive).
For the compound `CC(=O)/C=C/c1ccc(N(C)Cc2ccc(C(C)(C)C)cc2)cc1`, the growth was 62.5% (inactive) in the test on T-47D breast (10 µM); -53.9% (active) with T-47D breast (100 µM); 101% (inactive) in the test with BT-549 breast (10 µM); -90.8% (active) with BT-549 breast (100 µM); 88.5% (inactive) in the test with MDA-MB-435 melanoma (10 µM); -54.3% (active) with MDA-MB-435 melanoma (100 µM). Moreover, the growth is 88.5% (inactive) with SW-620 colon (10 µM); -53.5% (active) in the test on SW-620 colon (100 µM); 80.3% (inactive) in the test on MCF7 breast (10 µM); -22.6% (active) in the test on MCF7 breast (100 µM); 79.9% (inactive) in the test on HCT-116 colon (10 µM); -66.2% (active) in the test with HCT-116 colon (100 µM). For the same compound, the growth was 99.6% (inactive) with HCC-2998 colon (10 µM), -41.2% (active) in the test with HCC-2998 colon (100 µM), 95.5% (inactive) in the test with KM12 colon (10 µM) and -45.7% (active) in the test on KM12 colon (100 µM).
